Laboratory results as given in PubChem BioAssay (NCI).
The panel holds about 83,000 compounds, 20% with a hit somewhere; the sample as a whole holds those more often.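 Cell lines were cultured in 96-well plates, exposed to a single compound concentration, and assessed for percent growth 48 hours later.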 Calls of active or inactive are those of the source. How the source made its calls: active means growth percent below 10; inactive means the rest.

Key:
Experiment in all cases: NCI-60 one-dose screen, 48 h (100 = growth as untreated, 0 = no growth, -100 = all killed)
Settings in all cases: 10 µM
BT-549 breast = test system: BT-549 breast
MDA-MB-435 melanoma = test system: MDA-MB-435 melanoma
MCF7 breast = test system: MCF7 breast
HCT-116 colon = test system: HCT-116 colon
KM12 colon = test system: KM12 colon
SW-620 colon = test system: SW-620 colon
HCC-2998 colon = test system: HCC-2998 colon

Measured: growth

COc1cc(/C(=C2/O[C@@H]([C@H]3COC(C)(C)O3)[C@H]3OC(C)(C)O[C@@H]23)c2ccc3ccccc3c2)cc(OC)c1OC
active: HCT-116 colon -56.4%
inactive: BT-549 breast 22.2% | MDA-MB-435 melanoma 26.2% | MCF7 breast 22.8% | KM12 colon 33.4%

Cc1cc(Cc2cc(C)c(O)c(C)c2)cc(C)c1O
active: MDA-MB-435 melanoma -29%
inactive: SW-620 colon 21.6% | MCF7 breast 22.8% | HCT-116 colon 30.6% | HCC-2998 colon 74.4% | KM12 colon 39.4%

N#Cc1cc(-c2cc3ccccc3o2)oc1N
active: MDA-MB-435 melanoma 5.63% | HCT-116 colon 8.05% | KM12 colon 0.443%
inactive: SW-620 colon 12% | MCF7 breast 22.9%

CCCCCCCC(C)NCCO (centres undefined)
inactive: MDA-MB-435 melanoma 97.6% | SW-620 colon 106% | MCF7 breast 97.9% | HCT-116 colon 111% | HCC-2998 colon 105% | KM12 colon 102%

COc1ccc2c(c1)[n+]([O-])c(C#N)c(NC(=O)c1ccco1)[n+]2[O-]
inactive: MDA-MB-435 melanoma 104% | SW-620 colon 108% | MCF7 breast 90.8% | HCT-116 colon 99.9% | KM12 colon 105%

COc1cc2nc(Nc3cccc(C(=O)O)c3)nc(N)c2cc1OC
active: HCT-116 colon -100%
inactive: MDA-MB-435 melanoma 107% | SW-620 colon 96.3% | MCF7 breast 97.8% | HCC-2998 colon 135% | KM12 colon 108%

O=[N+]([O-])c1cccc(-c2ncc(-c3ccc(Cl)cc3Cl)[nH]2)c1
active: SW-620 colon -88% | MCF7 breast -8.38%
inactive: MDA-MB-435 melanoma 76.5% | HCT-116 colon 13.5% | HCC-2998 colon 58.1% | KM12 colon 15.7%

COc1cc2c(cc1OCCCN1CCN(c3ncnc4ccccc34)CC1)N=CC1CCCN1C2=O (centres undefined)
active: MDA-MB-435 melanoma -67.8% | SW-620 colon -24% | MCF7 breast -17.4% | KM12 colon -24.8%
inactive: HCT-116 colon 11.7%

CCCCCCCCCCCC[n+]1ccc(C(N)=O)cc1
inactive: MDA-MB-435 melanoma 33.6% | SW-620 colon 23.6% | MCF7 breast 40.2% | HCT-116 colon 25.6% | HCC-2998 colon 25.8%
active: KM12 colon -47%

O=C(Nc1ccncc1)C(=O)c1cn(S(=O)(=O)c2cc(Cl)cc(Cl)c2)c2ccccc12
active: MDA-MB-435 melanoma 8.83%
inactive: SW-620 colon 64.9% | MCF7 breast 43.9% | HCT-116 colon 51.4% | KM12 colon 55.3%

O=C(C[n+]1ccccc1)c1ccc2ccccc2c1
inactive: BT-549 breast 100% | MDA-MB-435 melanoma 102% | MCF7 breast 98.1% | HCT-116 colon 91.2% | KM12 colon 93.1%

COc1cc(/C=N/NC(=O)c2ccccc2Nc2cccc(C(F)(F)F)c2)cc(OC)c1OC
inactive: HCT-116 colon 158% | HCC-2998 colon 28.2% | KM12 colon 16.6%
active: MDA-MB-435 melanoma -34% | SW-620 colon 3.91% | MCF7 breast 5.18%

O=[N+]([O-])c1cccc(N=Cc2ccc3c(c2)OCO3)c1
inactive: MDA-MB-435 melanoma 102% | SW-620 colon 108% | MCF7 breast 103% | HCT-116 colon 106% | HCC-2998 colon 98.3% | KM12 colon 112%

CS(=O)(=O)Nc1ccc(Nc2c3ccccc3nc3cc(N)ccc23)cc1
active: MCF7 breast 6.57% | KM12 colon 5.56%
inactive: MDA-MB-435 melanoma 53.6% | SW-620 colon 39.8% | HCT-116 colon 28% | HCC-2998 colon 35.2%

COc1ccc(/C(=C2/O[C@@H]([C@H]3COC(C)(C)O3)[C@H]3OC(C)(C)O[C@@H]23)c2cc(OC)c(OC)c(OC)c2)cc1O
inactive: BT-549 breast 67.5% | MCF7 breast 60.9% | HCT-116 colon 78.1%
active: MDA-MB-435 melanoma -10.2% | KM12 colon 5.71%

CCN1CCC(CCOC)(CN2c3ccccc3Sc3ccc(Cl)cc32)C1 (centres undefined)
inactive: MDA-MB-435 melanoma 10.9% | SW-620 colon 54% | MCF7 breast 22.9% | HCT-116 colon 28.8% | HCC-2998 colon 40.5% | KM12 colon 29.8%

Fc1ccc2nc(-c3nc(-c4ccccc4)n4ccccc34)[nH]c2c1
active: MDA-MB-435 melanoma -19.4% | MCF7 breast -12.6% | HCT-116 colon -31.2%
inactive: SW-620 colon 26.5% | HCC-2998 colon 29.2%

CC[C@H]1CCC/C=C/[C@@H]2C[C@H](O)C[C@H]2[C@H](O)/C=C/C(=O)O1
active: MDA-MB-435 melanoma 5.71% | SW-620 colon -69% | MCF7 breast -73% | HCT-116 colon -67.8% | HCC-2998 colon -65.8% | KM12 colon -70.5%

CC/C(C)=C(\C)C(=O)O
inactive: MDA-MB-435 melanoma 99.1% | SW-620 colon 105% | MCF7 breast 98.6% | HCT-116 colon 109% | HCC-2998 colon 108% | KM12 colon 103%

O=C(Nc1ccncc1)C(=O)c1cn(S(=O)(=O)c2cccc3ccccc23)c2ccccc12
inactive: SW-620 colon 71.4% | MCF7 breast 52.3% | HCT-116 colon 45.8% | HCC-2998 colon 64.8% | KM12 colon 55%
active: MDA-MB-435 melanoma -7.64%

COc1ccc2c(c1)sc1nc(-c3ccccc3)c(-c3ccsc3)n12
inactive: SW-620 colon 19.4% | MCF7 breast 13.5% | HCT-116 colon 30.8% | KM12 colon 19.4%
active: MDA-MB-435 melanoma -39.6%

CCC1(C(C)C)NC(=O)NC1=O (centres undefined)
inactive: BT-549 breast 104% | MDA-MB-435 melanoma 106% | MCF7 breast 103% | HCT-116 colon 101% | KM12 colon 104%

COc1cc2c(cc1OCCCCCCN1CCN(CC(=O)Nc3ccc(Cl)cc3C(=O)c3ccccc3Cl)CC1)N=CC1CCCN1C2=O (centres undefined)
active: MDA-MB-435 melanoma -81.2% | SW-620 colon -83.6% | MCF7 breast -7.24% | HCT-116 colon -42.3% | KM12 colon -75.9%

CCCCCCCCCCCCCCCCN(C(C)c1ccccc1)S(=O)(=O)c1ccc(OC)c(N)c1 (centres undefined)
inactive: MDA-MB-435 melanoma 108% | SW-620 colon 99.7% | MCF7 breast 95.9% | HCT-116 colon 101% | HCC-2998 colon 97.6% | KM12 colon 100%

Nc1ccn(C2CC(O)C(CO)O2)c(=O)n1 (centres undefined)
active: HCC-2998 colon 2.98%
inactive: MDA-MB-435 melanoma 107% | SW-620 colon 113% | MCF7 breast 103% | HCT-116 colon 109% | KM12 colon 110%

COc1cc(C(=C2O[C@@H]([C@H]3COC(C)(C)O3)[C@H]3OC(C)(C)O[C@@H]23)c2cc(OC)c(OC)c(OC)c2)cc(OC)c1OC
inactive: BT-549 breast 111% | MDA-MB-435 melanoma 113% | MCF7 breast 103% | HCT-116 colon 96.4% | KM12 colon 107%

COC(=O)c1ccc(=O)oc1
inactive: BT-549 breast 104% | MDA-MB-435 melanoma 106% | MCF7 breast 100% | HCT-116 colon 97.7% | KM12 colon 104%

Cc1cs/c(=N\NC(=O)c2cc(-c3cc4ccccc4o3)nn2-c2ccccc2)n1-c1ccccc1
inactive: MDA-MB-435 melanoma 102% | SW-620 colon 93.4% | MCF7 breast 73.4% | HCT-116 colon 83% | KM12 colon 98.6%
